In PubChem BioAssay (Tox21):
Several values for one entry are separate records, joined by “and”; a condition that tells them apart may be missing. Identical values can stand only once. Inconclusive results are not listed. Some compounds were tested as several samples or in several runs, with calls that do not always agree. Activity calls are given as the source filed them. Unless noted, calls come from the whole dose curve; as a rule, active = well fitted curve in the direction sought with a large enough effect in the repeat runs; inconclusive = weak or mixed curves; inactive = no such curve, though single readings can be large; an effect the other way counts as inactive or inconclusive.

Experiments:
[1] = qHTS assay to identify aromatase inhibitors - cell viability counter screen (AID 743084);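 note: cells stimulated with testosterone during compound exposure; nearly all actives have a fitted effect of over 55% in size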; note: potency is the fitted concentration of half-maximal effect
[2] = molecular target: Aryl hydrocarbon receptor (Homo sapiens) (UniProt P35869); test: qHTS assay to identify small molecule that activate the aryl hydrocarbon receptor (AhR) signaling pathway (AID 743085); note: nearly all actives have a fitted effect of over 15% in size; note: potency is the fitted concentration of half-maximal effect;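 for activation: HG2L7.5c1 human HepG2 liver cells with stably integrated DRE-driven firefly reporter; series mostly up to about 70 µM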
Procedure, shortened: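 AhR agonist activity is inferred from enhanced light output of a DRE-controlled firefly luciferase reporter in HepG2 cells, measured with ONE-Glo following 24 h treatment at 37C.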

[3] = qHTS assay to identify small molecule that activate the aryl hydrocarbon receptor (AhR) signaling pathway - cell viability counter screen (AID 743086); note: nearly all actives have a fitted effect of over 45% in size; note: potency is the fitted concentration of half-maximal effect
Procedure, shortened: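 HepG2-AhR-luc (HG2L7.5c1) cells, 4000/well, treated 24 h at 37 C with compound; viability measured as CellTiter-Fluor fluorescence after 30 min in the same wells as the luciferase read.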

[4] = molecular target: Peroxisome proliferator-activated receptor gamma (Homo sapiens) (UniProt P37231); test: qHTS assay to identify small molecule agonists of the peroxisome proliferator-activated receptor gamma (PPARg) signaling pathway (AID 743094; active = well fitted activation curve with a large enough effect in the signal ratio in the repeat runs, not every such curve was filed as active; the % refers to the signal ratio)
Procedure, shortened: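 Beta-lactamase FRET fluorescence was the read-out after a 1 h room-temperature substrate step, following 17 h compound treatment at 37C of HEK293H cells expressing a UAS-driven bla reporter responsive to PPARg.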

[5] = qHTS assay to identify small molecule phospholipidosis (PLD) inducers (AID 1259344; active = well fitted curve in the direction sought with a large enough effect; an effect the other way counts as inactive or inconclusive)
Procedure, shortened: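 HepG2 cells, 900/well, treated with compound plus LipidTOX Red for 24 h at 37 C; amiodarone positive and DMSO negative controls. Fixed with paraformaldehyde/Hoechst, then high-content imaging scored LipidTOX pit count and integrated intensity per well and per cell.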

[6] = molecular target: Nuclear receptor subfamily 1 group I member 2 (Rattus norvegicus) (UniProt Q9R1A7); test: Rat pregnane X receptor (rPXR) activation by small molecules, qHTS assay (AID 1346983); details: rPXR luciferase reporter cells, One-Glo luminescence, 24 h; max activation: stronger effect = higher value; note: nearly all actives have a fitted effect of over 20% in size; note: potency is the fitted concentration of half-maximal effect
Procedure, shortened: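 Cell-based rPXR activation assay: rPXR cells, 2,000 per well, rested 5hr at 37 C, then exposed to compounds in DMSO for 24 hr at 37 C. Luciferase activity read by One-Glo luminescence after 30 min at room temperature.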

[7] = molecular target: Nuclear receptor subfamily 1 group I member 2 (Homo sapiens) (UniProt O75469); test: CYP3A4 induction through human pregnane X receptor (PXR) by small molecules, qHTS assay (AID 1346984); note: nearly all actives have a fitted effect of over 40% in size; note: potency is the fitted concentration of half-maximal effect
Procedure, shortened: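 Luminescence readout: luciferase signal after One-Glo (30 min, room temperature), following 3 h at 37C with 3uM final Luciferin-IPA P450 substrate. Cells were DPX-2 (HepG2, PXR/CYP3A4-luc co-transfected) dosed for 24 h.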

[8] = molecular target: Nuclear receptor subfamily 1 group I member 2 (Homo sapiens) (UniProt O75469); test: Human pregnane X receptor (PXR) activation by small molecules, qHTS assay (AID 1346985); note: nearly all actives have a fitted effect of over 40% in size; note: potency is the fitted concentration of half-maximal effect
Procedure, shortened: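 DPX-2 cells (HepG2 co-transfected with a PXR response element and a CYP3A4-promoter luciferase construct) were seeded at 2,000 per well, rested 5 hr at 37C, then exposed to DMSO-dissolved compounds for 24 hr. Activation was read as luciferase luminescence.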
% is set by controls: 0 for no effect and ±100 for the full control effect.

Sequence of Aryl hydrocarbon receptor (Homo sapiens) (P35869 whole entry, looked up): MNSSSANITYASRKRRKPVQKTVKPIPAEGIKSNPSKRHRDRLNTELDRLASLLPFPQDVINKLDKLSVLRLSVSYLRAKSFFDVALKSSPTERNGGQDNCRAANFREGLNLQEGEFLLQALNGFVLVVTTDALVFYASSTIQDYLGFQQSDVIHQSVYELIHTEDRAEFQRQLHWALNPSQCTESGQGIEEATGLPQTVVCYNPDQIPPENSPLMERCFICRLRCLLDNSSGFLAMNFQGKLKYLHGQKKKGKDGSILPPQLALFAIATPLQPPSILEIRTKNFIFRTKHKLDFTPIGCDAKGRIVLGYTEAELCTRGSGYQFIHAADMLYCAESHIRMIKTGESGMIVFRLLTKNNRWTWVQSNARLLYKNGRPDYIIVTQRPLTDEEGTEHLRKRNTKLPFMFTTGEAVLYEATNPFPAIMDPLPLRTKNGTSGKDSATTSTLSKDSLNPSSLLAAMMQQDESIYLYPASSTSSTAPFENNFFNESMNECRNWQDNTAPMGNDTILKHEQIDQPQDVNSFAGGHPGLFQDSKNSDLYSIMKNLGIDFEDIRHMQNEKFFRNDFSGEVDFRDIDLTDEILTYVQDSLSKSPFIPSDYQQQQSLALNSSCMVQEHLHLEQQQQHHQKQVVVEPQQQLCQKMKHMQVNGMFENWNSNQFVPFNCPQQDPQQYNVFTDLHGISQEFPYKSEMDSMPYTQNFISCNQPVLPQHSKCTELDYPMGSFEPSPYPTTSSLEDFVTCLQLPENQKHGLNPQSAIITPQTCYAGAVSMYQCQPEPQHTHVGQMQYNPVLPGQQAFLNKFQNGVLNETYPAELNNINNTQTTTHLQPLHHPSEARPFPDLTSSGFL
Sequence of Peroxisome proliferator-activated receptor gamma (Homo sapiens) (P37231 whole entry, looked up): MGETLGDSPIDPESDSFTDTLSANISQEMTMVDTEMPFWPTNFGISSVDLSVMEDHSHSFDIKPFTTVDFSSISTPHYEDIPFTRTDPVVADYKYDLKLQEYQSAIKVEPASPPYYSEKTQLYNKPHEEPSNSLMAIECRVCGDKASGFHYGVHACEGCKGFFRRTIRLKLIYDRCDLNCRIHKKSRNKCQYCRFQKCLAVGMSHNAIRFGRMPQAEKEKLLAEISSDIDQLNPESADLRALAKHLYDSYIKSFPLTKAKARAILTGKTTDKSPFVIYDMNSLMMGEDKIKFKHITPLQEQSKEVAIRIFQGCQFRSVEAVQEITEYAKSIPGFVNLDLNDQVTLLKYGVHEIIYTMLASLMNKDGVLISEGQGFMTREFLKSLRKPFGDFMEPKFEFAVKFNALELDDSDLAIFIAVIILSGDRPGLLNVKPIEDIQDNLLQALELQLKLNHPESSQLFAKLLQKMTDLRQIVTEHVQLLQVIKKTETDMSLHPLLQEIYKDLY
Sequence of Nuclear receptor subfamily 1 group I member 2 (Rattus norvegicus) (Q9R1A7 whole entry, looked up): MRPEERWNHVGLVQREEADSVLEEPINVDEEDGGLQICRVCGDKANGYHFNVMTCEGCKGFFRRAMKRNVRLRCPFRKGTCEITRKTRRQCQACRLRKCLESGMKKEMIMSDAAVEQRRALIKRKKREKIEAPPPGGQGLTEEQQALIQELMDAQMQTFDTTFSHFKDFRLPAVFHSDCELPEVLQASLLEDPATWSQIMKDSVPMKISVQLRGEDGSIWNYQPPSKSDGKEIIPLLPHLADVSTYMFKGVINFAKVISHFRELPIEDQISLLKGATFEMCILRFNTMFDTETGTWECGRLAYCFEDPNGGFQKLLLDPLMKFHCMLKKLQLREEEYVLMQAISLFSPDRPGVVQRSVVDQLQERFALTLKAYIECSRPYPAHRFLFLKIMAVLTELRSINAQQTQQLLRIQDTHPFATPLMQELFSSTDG

C=CCN1CCCC1CNC(=O)c1cc(S(N)(=O)=O)cc(OC)c1OC (configuration not stated)
inactive: Potency [1] | Potency [2] | Potency [3] | Potency [4] | Potency [5] | max activation [6] -5.9%
active: Potency [7] 14.1 µM

CN[C@@H]1[C@@H](O)[C@@H](O[C@@H]2[C@@H](O)[C@H](O[C@H]3O[C@H](CN)[C@@H](O)[C@H](O)[C@H]3O)[C@@H](N)C[C@H]2NC(=O)C(O)CN)OC[C@]1(C)O (some centres not stated)
inactive: Potency [1] | Potency [2] | Potency [3] | Potency [5] | max activation [6] -5.41% | Potency [8]

C#C[C@]1(O)CC[C@H]2[C@@H]3CCC4=CCCC[C@@H]4[C@H]3C(=C)C[C@@]21CC
inactive: Potency [1] | Potency [2] | Potency [3] | Potency [4] | Potency [5] | max activation [6] -4.59% | Potency [7]

CC1CC(OC(=O)C(O)c2ccccc2)CC(C)(C)C1 (configuration not stated)
inactive: Potency [3] | Potency [4] | Potency [5] | max activation [6] -1.68% | Potency [7]

OC[C@@H](O)C(O)[C@H](O)CO
inactive: Potency [1] | Potency [2] | Potency [3] | Potency [4] | Potency [5] | max activation [6] -1.82% | Potency [7]

O=C1C(=O)c2ncccc2-c2cccnc21
active: Potency [2] 6.68 µM
inactive: Potency [1] | Potency [4] | Potency [5] | max activation [6] -3.81% | Potency [7]

COC(=O)[C@H]1[C@H]2C[C@@H]3c4[nH]c5cc(OC)ccc5c4CCN3C[C@H]2C[C@H](OC)[C@@H]1OC
inactive: Potency [1] | Potency [3] | Potency [5] | max activation [6] 6.76% | Potency [7]

CC1(C)[C@@H]2CC[C@@]1(C)[C@H](OC(=O)CSC#N)C2
inactive: Potency [1] | Potency [2] | Potency [3] | Potency [4] | Potency [5] | max activation [6] 7.49% | Potency [7]

CCOc1cc(-c2nccc3cc(OC)c(OC)cc23)cc(OCC)c1OCC
inactive: Potency [4] | Potency [5] | max activation [6] 5.49% | Potency [7]
active: Potency [1] 29.8 µM | Potency [2] 2.11 µM | Potency [3] 21.1 µM

CC(=O)Nc1ccc(NC(=S)NC(=O)c2ccc(C(C)(C)C)cc2)cc1
inactive: Potency [1] | Potency [3] | Potency [4] | Potency [5] | max activation [6] -2.69% | Potency [7]
active: Potency [2] 1.5 µM

CN(C)C=Nc1c(I)cc(I)c(CCC(=O)O)c1I
inactive: Potency [1] | Potency [2] | Potency [3] | Potency [5] | max activation [6] -2.71%
active: Potency [8] 14.1 µM

CC[C@@H](C(=O)[C@@H](C)[C@@H](O)[C@H](C)[C@@H]1O[C@@H]([C@@H](CC)C(=O)O)CC[C@@H]1C)[C@H]1O[C@]2(C=C[C@@H](O)[C@]3(CC[C@@](C)([C@H]4CC[C@](O)(CC)[C@H](C)O4)O3)O2)[C@H](C)C[C@@H]1C
inactive: Potency [1] | Potency [2] | Potency [3] | Potency [5] | max activation [6] -12.1% | Potency [8]

CCC[C@@H]1C[C@@H](C(=O)N[C@@H]([C@H]2O[C@H](SC)[C@H](O)[C@@H](O)[C@H]2O)[C@H](C)Cl)N(C)C1
inactive: Potency [1] | Potency [2] | Potency [3] | Potency [4] | Potency [5] | max activation [6] 7.71% | Potency [8]

CC[C@@H]1/C=C(\C)C[C@H](C)C[C@H](OC)[C@H]2O[C@@](O)(C(=O)C(=O)N3CCCC[C@H]3C(=O)O[C@H](/C(C)=C/[C@@H]3CC[C@@H](Cl)[C@H](OC)C3)[C@H](C)[C@@H](O)CC1=O)[C@H](C)C[C@@H]2OC
inactive: Potency [1] | Potency [2] | Potency [3] | Potency [4] | Potency [5] | max activation [6] -6.11% | Potency [8]

NC(=O)Oc1ccc(Cc2ccccc2)cc1
inactive: Potency [1] | Potency [2] | Potency [3] | Potency [4] | Potency [5] | max activation [6] -0.809% | Potency [8]

CN1CCN2c3ncccc3Cc3ccccc3C2C1 (configuration not stated)
active: Potency [7] 15.8 µM
inactive: Potency [3] | Potency [5] | max activation [6] -0.13%

C=C1C(=O)O[C@H]2[C@H]1CC/C(C)=C\CC[C@@]1(C)O[C@@H]21
inactive: Potency [2] | Potency [5] | max activation [6] -19.8% | Potency [7]
active: Potency [1] 18.8 µM | Potency [3] 16.8 µM

CCC(=O)O[C@]1(C(=O)CCl)[C@@H](C)C[C@H]2[C@@H]3C[C@H](F)C4=CC(=O)C=C[C@]4(C)[C@@]3(F)[C@@H](O)C[C@@]21C
active: Potency [2] 3.35 µM | Potency [6] 0.447 µM | Potency [7] 1.58 µM
inactive: Potency [1] | Potency [3] | Potency [5]

CNc1cc(OC)c(C(=O)N[C@H]2CCN(Cc3ccccc3)[C@H]2C)cc1Cl
inactive: Potency [1] | Potency [2] | Potency [3] | Potency [4] | Potency [5] | max activation [6] -1.71% | Potency [7]

CCC(=O)NCCC1CCc2ccc3c(c21)CCO3 (configuration not stated)
inactive: Potency [1] | Potency [2] | Potency [3] | Potency [4] | Potency [5] | max activation [6] -2.75%
active: Potency [8] 28.2 µM

CO[C@H]1C=CO[C@@]2(C)Oc3c(C)c(O)c4c(O)c(c5c(nc6cc(C)ccn65)c4c3C2=O)NC(=O)/C(C)=C\C=C[C@H](C)[C@H](O)[C@@H](C)[C@@H](O)[C@@H](C)[C@H](OC(C)=O)[C@@H]1C
inactive: Potency [5] | max activation [6] -6.53%
active: Potency [8] 10 µM

CC(=C\c1ccccc1)/C=C1/SC(=S)N(CC(=O)O)C1=O
inactive: Potency [1] | Potency [2] | Potency [3] | Potency [5] | max activation [6] 4.01% | Potency [7]

C=C1CC[C@H](O)CC1=C/C=C1\CCC[C@]2(C)[C@@H]([C@H](C)CC[C@@H](O)C(C)(C)O)CC[C@@H]12
inactive: Potency [1] | Potency [3] | Potency [5] | max activation [6] 5.8% | Potency [7]

CCN(CC)CCCC(C)Nc1cc(/C=C/c2ccccc2Cl)nc2cc(Cl)ccc12 (configuration not stated)
active: Potency [8] 22.4 µM
inactive: Potency [4] | Potency [5] | max activation [6] -1.25% | Potency [7]

CC(C)(C)NCC(O)c1ccc(O)c(CO)n1 (configuration not stated)
inactive: Potency [3] | Potency [5] | max activation [6] -0.193% | Potency [7] | Potency [8]

CCN(CC)CCOc1ccc2nc(N(C)C)sc2c1
inactive: Potency [1] | Potency [3] | Potency [4] | Potency [5] | max activation [6] 2.91% | Potency [7]

C#C[C@]1(O)CC[C@H]2[C@@H]3CCC4=C(CCC(=O)C4)[C@H]3CC[C@@]21C
inactive: Potency [1] | Potency [2] | Potency [3] | Potency [4] | Potency [5] | max activation [6] 5.01% | Potency [8]

COC(=O)[C@H]1[C@H]2C[C@@H]3c4[nH]c5cc(OC)ccc5c4CCN3C[C@H]2C[C@@H](OC(=O)/C=C/c2cc(OC)c(OC)c(OC)c2)[C@@H]1OC
inactive: Potency [1] | Potency [3] | Potency [4] | Potency [5] | max activation [6] -2.27% | Potency [8]

CC(=O)[C@]1(O)Cc2c(O)c3c(c(O)c2[C@@H](O[C@H]2C[C@H](N)[C@H](O)[C@H](C)O2)C1)C(=O)c1c(O)cccc1C3=O
inactive: Potency [2] | PLD induction [5] -0.0504% [at 7.66 µM] | Potency [7]
14.1 µM (active) and inactive: Potency [8]
active: Potency [1] 26.6 µM | Potency [3] 4.73 µM and 13.3 µM

CC(C)CN(C[C@@H](O)[C@H](Cc1ccccc1)NC(=O)O[C@@H]1CCOC1)S(=O)(=O)c1ccc(N)cc1
active: Potency [8] 2.82 µM
inactive: Potency [1] | Potency [2] | Potency [3] | Potency [4] | Potency [5] | Potency [7]

O=C(O)[C@H](CC(=O)N1C[C@H]2CCCC[C@H]2C1)Cc1ccccc1
inactive: Potency [1] | Potency [2] | Potency [3] | Potency [4] | Potency [5] | max activation [6] -2.62%

CCOC(=O)C1=C[C@@H](OC(CC)CC)[C@H](NC(C)=O)[C@@H](N)C1
inactive: Potency [1] | Potency [2] | Potency [3] | Potency [4] | Potency [5] | max activation [6] -4.38% | Potency [8]

CC(=O)OCC(=O)[C@@]12OC3(CCCC3)O[C@@H]1C[C@H]1[C@@H]3CCC4=CC(=O)C=C[C@]4(C)[C@@]3(F)[C@@H](O)C[C@@]12C
active: Potency [8] 14.1 µM
inactive: Potency [1] | Potency [2] | Potency [3] | Potency [4] | Potency [5] | Potency [7]

O=C1/C(=C\c2cccs2)CCC/C1=C\c1cccs1
active: Potency [2] 23.7 µM | Potency [3] 11.9 µM | Potency [6] 7.08 µM
inactive: Potency [5]
